# Measurements as given in the supplement of paper PMC8728848.
# The entries come from a sample that favours the strongest signals as a whole.
# B1: NanH (Corynebacterium diphtheriae), C6JSW6 (protein)
# chain: MYSSNRTYSRAILGLSAVLTLSFTSLVAPVNAEEPETVVPATAELEGEVAATLPSAETGLLDAAPPKPVARGAAGDLQLPAVNEKEVFEEGRVIRAPEPDQSRCYRIPALVTAKNGDLLLAFDNRYGGGDGAKTWCRDAPYENMKRINRQNMQTDIQLYRSVDNGQSFEDFGYIAQGTADVRELSYTDPALVTDRTTGKIFAFFVRAYDYRVGQSSAGFNEGDVEAEIQKRDVQDTVVVESLDGGQTWGNMRLLSALTAKVSSISTGDTIFDGRGRFVTSGAGIQLQYGEHAGRLIVPISVDIDPKDSAKFINLAIYSDDHGQTWQAGIGTAGGAGFSGDVSKIVELSDGRLMMSSKDNDKPRWVSYSEDQGENWSTPKRKIIAPPQHPEKHNTGINVGLIRAYPNAPENSAAARVLLYSAPIDQRYSHKHTEDGRNNGWVMGSCDDGKTWSFGRQIEKNRFQYSSMTVMSDGNIGMVYESGDFSTGMNLKFAKFNMAWLGADCHSNEALGLTGDIDKEIVEAQEKAAEATKEAQEAAEKVQKLTEELAAARKENDELKNQVKGFKEAVGDLANEAEDLADKVFKLETAVTEAKEKATVAEKAASDAVTQLQKAESIAEEQKAKAESAAAEAQALREKLERLEGSILTVKENPEAEEIADLSSTAKDAADAARRAATDANGALSGQKQDEEKPAMGLMGILKVLAGIIPLVAIIATIFQTFRLPFNIPGMR
# What was measured:
# Assay in all cases: glycan array binding signal (z-score within array); higher = stronger binding
# Conditions in all cases: glycan notation: IUPAC condensed, linker removed
# [1] = target: Fuc(a1-2)Gal(b1-4)GlcNAc(b1-2)Man(a1-3)[Fuc(a1-2)Gal(b1-4)GlcNAc(b1-2)Man(a1-6)]Man(b1-4)GlcNAc(b1-4)[Fuc(a1-6)]GlcNAc
# Method in brief: (§1)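 The binding signal is a Z-score computed within each array and averaged over linkers. Arrays of the same protein sequence at different concentrations or buffers were also averaged together. Data originate from 3228 arrays in the Consortium for Functional Glycomics database, kept only where the protein sequence was available.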
# [2] = target: Fuc(a1-2)Gal(b1-4)[Fuc(a1-3)]GlcNAc(b1-3)GalNAc
# Method in brief: as §1
# [3] = target: Fuc(a1-2)Gal6S(b1-4)GlcNAc
# Method in brief: as §1
# [4] = target: Fuc(a1-2)[Gal(a1-3)]Gal(b1-3)GlcNAc(b1-2)Man(a1-3)[Fuc(a1-2)[Gal(a1-3)]Gal(b1-3)GlcNAc(b1-2)Man(a1-6)]Man(b1-4)GlcNAc(b1-4)[Fuc(a1-6)]GlcNAc
# Method in brief: as §1
# [5] = target: Fuc(a1-2)[Gal(a1-3)]Gal(b1-4)[Fuc(a1-3)]GlcNAc(b1-3)GalNAc
# Method in brief: as §1
# [6] = target: Fuc(a1-2)[GalNAc(a1-3)]Gal(b1-4)GlcNAc(b1-3)Gal(b1-4)GlcNAc
# Method in brief: as §1
# Gal(a1-2)Gal = target: Gal(a1-2)Gal
# Method in brief: as §1
# Gal(b1-2)Gal = target: Gal(b1-2)Gal
# Method in brief: as §1
# [7] = target: Gal(b1-3)GalNAc(a1-3)[Fuc(a1-2)]Gal(b1-4)Glc
# Method in brief: as §1
# [8] = target: Gal(b1-3)GlcNAc(b1-3)Gal(b1-4)Glc
# Method in brief: as §1
# [9] = target: Gal(b1-3)GlcNAc(b1-3)GalNAc
# Method in brief: as §1
# [10] = target: Gal(b1-3)[Fuc(a1-4)]GlcNAc(b1-2)Man(a1-3)[Gal(b1-3)[Fuc(a1-4)]GlcNAc(b1-2)Man(a1-6)]Man(b1-4)GlcNAc(b1-4)[Fuc(a1-6)]GlcNAc
# Method in brief: as §1
# [11] = target: Gal(b1-3)[Fuc(a1-4)]GlcNAc(b1-3)Gal(b1-3)[Fuc(a1-4)]GlcNAc
# Method in brief: as §1
# Gal(b1-4)Gal = target: Gal(b1-4)Gal
# Method in brief: as §1
# [12] = target: Gal(b1-4)GlcNAc(b1-6)Gal(b1-4)GlcNAc
# Method in brief: as §1
# Gal3S(b1-4)Glc6S = target: Gal3S(b1-4)Glc6S
# Method in brief: as §1
# [13] = target: Gal3S(b1-4)[Fuc(a1-3)]Glc6S
# Method in brief: as §1
# [14] = target: GalNAc(a1-3)Fuc(a1-2)Gal(b1-4)GlcNAc(b1-3)[GalNAc(a1-3)Fuc(a1-2)Gal(b1-4)GlcNAc(b1-6)]GalNAc
# Method in brief: as §1
# GalNAc(b1-3)Gal = target: GalNAc(b1-3)Gal
# Method in brief: as §1
# [15] = target: GalNAc(b1-4)GlcNAc(b1-2)Man(a1-3)[GalNAc(b1-4)GlcNAc(b1-2)Man(a1-6)]Man(b1-4)GlcNAc(b1-4)GlcNAc
# Method in brief: as §1
# Glc(a1-4)Glc = target: Glc(a1-4)Glc
# Method in brief: as §1
# GlcA(b1-3)Gal = target: GlcA(b1-3)Gal
# Method in brief: as §1
# [16] = target: GlcNAc(a1-4)Gal(b1-4)GlcNAc(b1-3)Gal(b1-4)GlcNAc
# Method in brief: as §1
# [17] = target: GlcNAc(a1-4)Gal(b1-4)GlcNAc(b1-3)Gal(b1-4)GlcNAc(b1-3)Gal(b1-4)GlcNAc
# Method in brief: as §1
# [18] = target: GlcNAc(a1-4)Gal(b1-4)GlcNAc(b1-3)Gal(b1-4)[Fuc(a1-3)]GlcNAc(b1-3)Gal(b1-4)[Fuc(a1-3)]GlcNAc
# Method in brief: as §1
# [19] = target: GlcNAc(b1-4)Gal(b1-4)GlcNAc
# Method in brief: as §1
# [20] = target: Kdn(a2-3)Gal(b1-4)[Fuc(a1-3)]GlcNAc
# Method in brief: as §1
# [21] = target: Man(a1-2)Man(a1-3)[Man(a1-2)Man(a1-6)]Man(a1-6)[Man(a1-2)Man(a1-2)Man(a1-3)]Man
# Method in brief: as §1
# [22] = target: Man(a1-2)Man(a1-3)[Man(a1-6)]Man(a1-6)[Man(a1-2)Man(a1-3)]Man(b1-4)GlcNAc(b1-4)GlcNAc
# Method in brief: as §1
# Man(a1-3)[Man(a1-6)]Man = target: Man(a1-3)[Man(a1-6)]Man
# Method in brief: as §1
binder,measurement,setting,value
B1,glycan array binding signal (z-score),[1],1.01
same,glycan array binding signal (z-score),[2],3.22
same,glycan array binding signal (z-score),[3],0.001
same,glycan array binding signal (z-score),[4],1.3
same,glycan array binding signal (z-score),[5],-0.377
same,glycan array binding signal (z-score),[6],0.149
same,glycan array binding signal (z-score),Gal(a1-2)Gal,-1.72
same,glycan array binding signal (z-score),Gal(b1-2)Gal,2.93
same,glycan array binding signal (z-score),[7],1.05
same,glycan array binding signal (z-score),[8],-1.28
same,glycan array binding signal (z-score),[9],-1.71
same,glycan array binding signal (z-score),[10],2.84
same,glycan array binding signal (z-score),[11],-0.787
same,glycan array binding signal (z-score),Gal(b1-4)Gal,-1.5
same,glycan array binding signal (z-score),[12],1.11
same,glycan array binding signal (z-score),Gal3S(b1-4)Glc6S,-0.269
same,glycan array binding signal (z-score),[13],-0.594
same,glycan array binding signal (z-score),[14],0.818
same,glycan array binding signal (z-score),GalNAc(b1-3)Gal,-1.91
same,glycan array binding signal (z-score),[15],3.38
same,glycan array binding signal (z-score),Glc(a1-4)Glc,-0.111
same,glycan array binding signal (z-score),GlcA(b1-3)Gal,2.74
same,glycan array binding signal (z-score),[16],3.02
same,glycan array binding signal (z-score),[17],-1.05
same,glycan array binding signal (z-score),[18],3.97
same,glycan array binding signal (z-score),[19],-0.683
same,glycan array binding signal (z-score),[20],-0.213
same,glycan array binding signal (z-score),[21],3.74
same,glycan array binding signal (z-score),[22],-0.263
same,glycan array binding signal (z-score),Man(a1-3)[Man(a1-6)]Man,-0.151
